Screening results from PubChem BioAssay.
In the library only some 4.2% were active in any assay of this set; here they are far more common.
VDR inh – vitamin D3 receptor (human) inhibition; P11473; VDR-SRC2-3 peptide fluorescence polarization, 2 h; 0.93% of 400,000 active; AID 504847; Potency, µM, without a hit: max response, negative = inhibition, actives largely listed as inhibitors
Target sequence (P11473 whole entry, looked up): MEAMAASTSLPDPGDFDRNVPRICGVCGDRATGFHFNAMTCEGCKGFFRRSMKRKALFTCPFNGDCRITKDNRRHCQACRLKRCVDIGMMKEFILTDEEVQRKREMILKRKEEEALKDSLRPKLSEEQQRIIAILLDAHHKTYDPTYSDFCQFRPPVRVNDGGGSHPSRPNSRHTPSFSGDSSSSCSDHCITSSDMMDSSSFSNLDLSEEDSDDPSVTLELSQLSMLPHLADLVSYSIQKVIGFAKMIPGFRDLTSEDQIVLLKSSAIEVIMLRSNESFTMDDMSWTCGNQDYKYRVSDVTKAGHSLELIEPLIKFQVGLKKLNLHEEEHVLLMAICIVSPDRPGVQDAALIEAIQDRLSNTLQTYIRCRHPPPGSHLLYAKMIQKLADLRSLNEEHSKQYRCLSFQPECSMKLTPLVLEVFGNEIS
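Two reagent solutions held at 4 deg C in the dark were dispensed, compounds pinned at 23 nl, and the mixture incubated 2 h at room temperature. Read-out: fluorescence polarization of VDR–SRC2-3 peptide binding.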
PLK1 PBD inh – blocks phosphopeptide binding to human PLK1 polo-box domain | Plk1 PBD binding of FITC phosphopeptide, fluorescence polarization | P53350 | Potency, µM, inactives show max response, negative = inhibition, most hits filed as inhibitors | 2.8% of 360,000 active; further: series mostly up to about 57 µM; nearly all actives have a fitted effect of over 65% in size
12-LOX inh – ALOX12 (human) lipoxygenase inhibition. P18054. purified 12hLO, xylenol orange hydroperoxide absorbance. Potency, µM (doses to about 108 µM), for inactives: top-dose activity change, negative = inhibition, usual class: inhibitors. 1.1% of 580,000 active. AID 1671190
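Purified human 12hLO at 150 nM in 25 mM Hepes, 0.01% Triton X-100, pH 7.0, preincubated 15 min at room temperature with compound. Reaction started with 40 uM arachidonic acid, 30 min at room temperature. Hydroperoxide measured by Fe-xylenol orange, 573/405 nm absorbance ratio.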
Sfp PPTase inh – blocks B. subtilis Sfp PPTase activity; Potency, µM, for the others: largest response in the series, negative = inhibition, usual class: inhibitors; Biochemical Sfp PPTase activity, qHTS; Q9F4F7; 3.5% of 310,000 active;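 further: the enzyme is Sfp with the accession as filed and its product quenches rhodamine fluorescence; 0% = enzyme reaction without inhibitor and -100% = no enzyme wells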
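With Hepes-Na pH 7.6 buffer containing 10 mM MgCl2, Sfp (15 nM) modified BHQ-2-YbbR (12.5 uM) using rhodamine-CoA (5 uM). Two reads 30 minutes apart at 525/598 nm yielded each well's rate.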
* hit, by the source's call; [ ] = another dose, or the depositor's remark. The call rests on the fitted dose curve; in most records, active means well fitted curve in the direction sought with a large enough effect; inconclusive means small, poorly fitted or top-dose-only effect, or another doubt; inactive means no such curve, though single readings can be large; an effect the other way counts as inactive or inconclusive. Unless noted, on the % scale 0 is the no-effect control and ±100 the full control effect; potency means the concentration at half of the fitted maximal effect.

For Cc1ccc(OCc2ccc(C(=O)Nc3c(C)nn(Cc4c(F)c(F)c(F)c(F)c4F)c3C)o2)c([N+](=O)[O-])c1 the results were VDR inh 8%, PLK1 PBD inh 0%, 12-LOX inh inconclusive and Sfp PPTase inh 9%.
`CCOc1cc(/C=C2\N=C(SC)SC2=O)cc([N+](=O)[O-])c1OC(C)=O` gave VDR inh -8%, PLK1 PBD inh inconclusive and Sfp PPTase inh inconclusive.
For Cc1cc(C)cc(S(=O)(=O)c2cnc3ccccc3n2)c1 the results were VDR inh 40µM*, PLK1 PBD inh 3.8µM*, 12-LOX inh -4% and Sfp PPTase inh -18%.
Screening COc1ccccc1CNS(=O)(=O)N(C)C returned VDR inh 7%, PLK1 PBD inh 21µM*, 12-LOX inh 12% and Sfp PPTase inh 8%.
`CCOCC(=O)Nc1c(C(=O)N2CCN(c3ncccn3)CC2)oc2ccccc12` gave VDR inh -11%, PLK1 PBD inh inconclusive, 12-LOX inh 6% and Sfp PPTase inh 4%.
Screening S=c1[nH]nc(-c2ccco2)n1/N=C/c1ccc(Cl)c(Cl)c1 returned VDR inh -21%, PLK1 PBD inh 9.5µM*, 12-LOX inh inconclusive and Sfp PPTase inh -9%.
Screening O=C(CSc1ccccn1)Nc1ccc(NC(=O)CSc2ccccn2)cc1 returned VDR inh 10%, PLK1 PBD inh 1%, 12-LOX inh -1% and Sfp PPTase inh 4%.
Screening CCC(=O)NCCC(c1ccco1)c1ccccc1OC (centres undefined) returned VDR inh -14%, PLK1 PBD inh -9%, 12-LOX inh inconclusive and Sfp PPTase inh 11µM*.
CCOc1ccc(NC(=O)c2c(Nc3ccccc3C)sc(C(=O)c3ccccc3)c2N)cc1 was read as VDR inh 18% and 12-LOX inh -28%.
CSc1ncc(CN2CCN(C(C)C)C(CCO)C2)cn1 (centres undefined) was read as VDR inh 8%, PLK1 PBD inh 2%, 12-LOX inh 8% and Sfp PPTase inh 5%.
Screening CCNC(=O)CSc1nnc(-c2cccc(S(=O)(=O)N(CC)CC)c2)n1CCc1ccccc1 returned VDR inh inconclusive, PLK1 PBD inh 21µM*, 12-LOX inh 25% and Sfp PPTase inh 8%.
For Cc1ccc2nc(Cl)c(CNCc3ccccc3)cc2c1 the results were VDR inh -21%, PLK1 PBD inh 24µM*, 12-LOX inh -2% and Sfp PPTase inh 12%.
Screening COc1cccc(C(=O)NC2C(=O)N3C(C(=O)O)=C(COC(C)=O)CSC23)c1 (centres undefined) returned VDR inh inconclusive, PLK1 PBD inh 21µM* and 12-LOX inh inconclusive.
Screening O=C(O)c1ccc(CNC(=O)C2CCN(S(=O)(=O)c3ccc4c(c3)OCCO4)CC2)cc1 returned PLK1 PBD inh -18% and 12-LOX inh -23%.
Screening N#CC(C#N)=C1NC(N)=C(C#N)C(c2ccccc2)=C1C#N returned 12-LOX inh 6.3µM* and Sfp PPTase inh 56µM*.
`COc1ccc2c(c1)c[n+](C)c1c3cc(OC)c(OC)cc3ccc21` gave PLK1 PBD inh 12µM* and 12-LOX inh inconclusive.
Screening CNC(=O)C1(N2CCC[C@H]2C(=O)N2CCC[C@@H]2COC)CCCCC1 returned 12-LOX inh 22µM*.
For O=C(NCc1ccc2[nH]c(=O)[nH]c2c1)[C@H]1CNC[C@H](C(=O)N2CCCC2)C1 the results were 12-LOX inh 3%.
`Cc1ccc(C)c(S(=O)(=O)N2CCCOC2CNC(=O)C(=O)NCc2ccccn2)c1` (centres undefined) gave VDR inh -23%, PLK1 PBD inh -9%, 12-LOX inh 128% and Sfp PPTase inh -5%.
Screening O=C(Nc1cccc(Cl)c1)OCCOCCOC(=O)Nc1cccc(Cl)c1 returned VDR inh 2%, PLK1 PBD inh 10% and 12-LOX inh -4%.
Screening Cc1cccc(N2C(=O)C(Cl)=C(N3CCOCC3)C2=O)c1 returned VDR inh inconclusive, PLK1 PBD inh -13%, 12-LOX inh -15% and Sfp PPTase inh 3.5µM*.
COc1ccc(OC)c2[nH]c(C(=O)NCC(=O)N3CCN(Cc4ccccc4)CC3)cc12 was read as 12-LOX inh 8%.
`Cc1ccc(C)c(-c2csc(Nc3ccc(S(=O)(=O)Nc4nc(C)cc(C)n4)cc3)n2)c1` gave 12-LOX inh 45µM*.
`CC(C)(C)c1ccc(C2C(C(=O)c3ccco3)=C(O)C(=O)N2CC2CCCO2)cc1` (centres undefined) gave VDR inh -4%, PLK1 PBD inh -5%, 12-LOX inh 22µM* and Sfp PPTase inh -6%.
`CN(NC1CC(=O)N(c2ccccc2)C1=O)c1ccccc1` (centres undefined) gave VDR inh 13%, PLK1 PBD inh -14%, 12-LOX inh inconclusive and Sfp PPTase inh 45µM*.
For CC(=O)Nc1cccs1 the results were 12-LOX inh -27%.
Screening CC1CCC(=C(C#N)c2nc(-c3cc4ccccc4oc3=O)cs2)CC1 (centres undefined) returned VDR inh -20%, PLK1 PBD inh 27µM* and Sfp PPTase inh 3%.
COc1cccc(NC(=O)CN(C)C(=O)c2cc(-c3ccc(C)o3)nc3ccccc23)c1 was read as VDR inh -9%, PLK1 PBD inh -19% and 12-LOX inh -96%.
For CCOc1cc(C(=O)O)ccc1OCCOc1ccccc1Cl the results were 12-LOX inh 1%.
Screening CC1(C)C(=O)Nc2ccccc2N1C(=O)CN1C(=O)C(=O)N(C2CCCC2)C1=O returned VDR inh 12%, PLK1 PBD inh -4%, 12-LOX inh -4% and Sfp PPTase inh 1%.
For CCOC(=O)c1ccc(-c2c(-c3ccccc3OC)sc3ccc(OC)cc23)cc1F the results were VDR inh -16%, PLK1 PBD inh -18% and 12-LOX inh -14%.
`CC(=O)c1cccc(OCC(=O)Nc2cccc(C(=O)Nc3c(C)n(C)n(-c4ccccc4)c3=O)c2)c1` gave VDR inh -4%, PLK1 PBD inh 19µM* and 12-LOX inh inconclusive.
COC[C@H]1CCCN1c1ccc2c(c1)O[C@H](COCc1ccccc1)CN([C@@H](C)c1ccccc1)S2(=O)=O was read as PLK1 PBD inh -4% and 12-LOX inh 7%.
`Cc1cc(NC(=O)Cn2cnc3c2c(=O)n(C)c(=O)n3C)ccc1Br` gave 12-LOX inh -20%.
Cc1ccc(CC(=O)Nc2ccc(F)c([N+](=O)[O-])c2)cc1C was read as VDR inh -1%, PLK1 PBD inh -1%, 12-LOX inh 3% and Sfp PPTase inh 16%.
`Cc1cccc(NC(=O)CSc2nc3cc([N+](=O)[O-])ccc3o2)c1` gave 12-LOX inh 32µM*.
`COC(=O)c1ccc2nc(-c3ccc(F)cc3)c(Cc3ccccc3OC)n2c1` gave PLK1 PBD inh 11% and 12-LOX inh inconclusive.
CCOC(=O)c1cccc(-n2c(-c3ccc(OC)cc3)nc3nc4ccccc4nc32)c1 was read as Sfp PPTase inh -6%.
Screening C/C(=N\N=C1\NC(=O)C(Cc2ccccc2)S1)c1ccccc1 (centres undefined) returned VDR inh 7%, PLK1 PBD inh 30µM*, 12-LOX inh 435% and Sfp PPTase inh 6%.
For CCOC(=O)N1CCN(CC(=O)Nc2cc(OCC)ccc2OCC)CC1 the results were VDR inh 11%, PLK1 PBD inh -6%, 12-LOX inh 1.6µM* and Sfp PPTase inh -1%.
